# From PubChem BioAssay
# Sampled rows, rich in hits. Any-hit rate of the full collection: about 3.3%.
# DRD3 agonist – activates the human D3 dopamine receptor; D3R DiscoveRx beta-arrestin cells, luminescence, 90 min; max activation, %; 0.58% of 410,000 active; in the data active means max activation above about 30%; further: 0% is about no effect
# Target sequence (P35462 whole entry, looked up): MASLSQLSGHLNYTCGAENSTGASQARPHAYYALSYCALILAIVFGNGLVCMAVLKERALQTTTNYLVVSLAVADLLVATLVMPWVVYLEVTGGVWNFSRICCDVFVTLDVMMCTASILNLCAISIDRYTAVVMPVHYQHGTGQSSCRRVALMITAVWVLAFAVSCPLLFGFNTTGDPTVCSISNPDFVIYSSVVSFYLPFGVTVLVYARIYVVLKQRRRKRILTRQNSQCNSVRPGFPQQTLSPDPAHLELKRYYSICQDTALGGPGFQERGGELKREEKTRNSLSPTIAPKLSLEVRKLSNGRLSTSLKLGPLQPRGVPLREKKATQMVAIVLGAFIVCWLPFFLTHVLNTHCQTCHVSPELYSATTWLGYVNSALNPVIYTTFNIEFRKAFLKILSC
#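 Agonist-mode cell screen: cells plated at 1500/well and incubated overnight at 37 °C, then exposed to library compounds for 90 min at 37 °C. Detection reagent was added for 30–60 min at room temperature, and luminescence was read.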
# PI5P4Ka inh – PI5P4K alpha (human) kinase inhibition | P48426 | PI5P4Kalpha enzyme, ADP-Glo luminescence, 60 min; stronger effect = lower value | max response, % | 1.2% of 330,000 active | AID 652105; active means max response of -50% or lower; inconclusive means between -30% and -50%; inactive means -30% or higher; further: value at the top dose of about 77 µM; on the % scale 0 is the no-effect control and ±100 the full control effect
#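 Quantitative HTS of the MLSMR library against PI5P4Kalpha with substrate. ATP added last at 5 microM final; room temperature, 60 minutes. Remaining ATP depleted, ADP converted and read as luminescence.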
# PI4K2A inh – blocks human PI4K2A kinase activity | activity change, negative = inhibition, % at 76.9 µM | purified PI4K2A, ADP-Glo luminescence, 1 h; stronger effect = lower value | AID 1346378 | 0.13% of 420,000 active; in the data active means activity change below about -50%; inconclusive means mostly about -30% to -49%;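 further: -100% = wells without enzyme as full effect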
#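 PI4K2A activity was measured by ADP-Glo luminescence: enzyme (4 ug/mL stock) and phosphatidylinositol (1.2 mM stock) in Tris pH 7.5/MgCl2/EGTA/Triton X-100 buffer were reacted with ATP (300 microM stock) for one hour at ambient temperature.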
# DRD3 antagonist – blocks the human D3 dopamine receptor. P35462. D3R cells, DiscoveRx beta-arrestin luminescence, antagonist mode; stronger effect = lower value. max response, negative = inhibition, %. 2.5% of 360,000 active. AID 652054; in the data active means max response below about -50%; inconclusive means no clear call, values can overlap the other calls; further: on the % scale 0 is the no-effect control and ±100 the full control effect
#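 Cells plated overnight at 1500 cells/well, then exposed to library compounds with dopamine controls for 90 minutes at 37 degrees C. DiscoveRx reagent added for 30–60 minutes at room temperature; luminescence read, quantitative HTS format.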
# LDHA inh – LDHA (human) enzyme inhibition. P00338. purified LDHA, NADH/diaphorase-resazurin fluorescence; stronger effect = lower value. activity change, % (values are at about 110 or 230 µM). 0.15% of 480,000 active; in the data active means activity change below about -30%; inconclusive means mostly about -25% to -30%;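 further: plate controls were DMSO wells for no effect and wells without enzyme for full effect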
#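 Enzyme activity of human lactate dehydrogenase 5 (2 nM; 0.06 mM NADH, 0.2 mM pyruvate, 5 min, RT) is measured via a resazurin/diaphorase fluorescence readout of residual NADH.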
# Active calls of the source: *; ? = inconclusive; / = no result shown.
SMILES,DRD3 agonist,PI5P4Ka inh,PI4K2A inh,DRD3 antagonist,LDHA inh
COC(=O)c1ccc(CCc2cc(O)ccc2O)cc1,-6,?,-4,?,40
COc1cc(C(C)=O)ccc1OCC(O)CN1CCN(c2ccccn2)CC1 (configuration not stated),78*,5,3,7,0
CCCOC(=O)N[C@@H]1C(=O)N2C(C(=O)OCCC)=C(C)CS[C@H]12,-17,0,-6,-53*,3
CCCC(=O)O[C@]1(C(=O)COC(=O)CC)[C@@H](C)C[C@H]2[C@@H]3CCC4=CC(=O)C=C[C@]4(C)[C@@]3(F)[C@@H](O)C[C@@]21C,-7,/,/,/,/
C#CCNC1CCCCC1C(C)=O (configuration not stated),/,/,/,/,7
COc1ccccc1NC(=O)NCCN1CCN(c2cccc(Cl)c2)CC1,-7,-3,-4,-92*,1
CSc1nnc(C2CCCN2)n1C (configuration not stated),-4,-15,-2,-54*,3
O=[N+]([O-])c1ccc(N=Nc2ccc(O)cc2O)cc1,3,-17,-6,10,0
COc1ccc(-c2ccc3c(c2)S(=O)(=O)c2cccc(C(=O)NC[C@@H]4CCCO4)c2C3=O)cc1OC,37*,-9,-8,82,0
CCOc1ccc2nc(NC(=O)c3ccccn3)sc2c1,-23,-10,?,-63*,7
COc1ccccc1CN1C(=O)CN(S(C)(=O)=O)CC1(C)C(=O)NCc1ccccc1 (configuration not stated),/,/,/,/,-2
Cc1ccc(N=Cc2nc(-c3ccc(C)cc3)oc2O)cc1,2,5,-3,9,-6
O=C(NC(NC(=S)Nc1c(Cl)cccc1Cl)C(Cl)(Cl)Cl)OCc1ccccc1 (configuration not stated),-17,-5,-2,-69*,-5
C=CCSc1ncc(C(=O)OCC)c(N)n1,4,5,-1,2,-3
CCN(C#N)c1nc(NC(C)C)nc(NC(C)C)n1,32*,/,-5,15,-9
CCN(CC)c1ccc2nc3ccc(N)cc3[n+](-c3ccccc3)c2c1,-10,?,?,-56*,22
Cc1cc(C)c(C)c(OCC(O)CN2CCN(c3ccccn3)CC2)c1 (configuration not stated),63*,-9,1,-20,1
CSc1ccc(CN2CCC(C)(Oc3ccccc3F)C2)cc1 (configuration not stated),-11,-3,1,-57*,-1
Cn1cnc([N+](=O)[O-])c1S(=O)(=O)Oc1ccccc1,-15,3,-4,-84*,3
CCCCOc1ccc2c(C)c(CCC)c(=O)oc2c1,/,/,/,/,0
FC(F)(F)Oc1ccccc1C(c1nnnn1Cc1ccccc1)N1CCN(C/C=C/c2ccccc2)CC1 (configuration not stated),-20,-1,0,-66*,-7
Cc1ccc(C2=NOC(C)(c3nnc(-c4ccncc4)o3)C2)cc1 (configuration not stated),5,-3,-1,27,-6
CC1CCc2c(nc3ccc4ccccc4c3c2-c2ccccc2O)C1 (configuration not stated),/,/,/,/,14
Cc1cccnc1Nc1nc(-c2ccccn2)cs1,-39,-1,-12,-86*,-1
Cn1c(SCCC#N)nnc1-c1ccccc1F,-5,-14,-2,0,-8
SMILES,DRD3 agonist,PI5P4Ka inh,PI4K2A inh,DRD3 antagonist,LDHA inh
COC(=O)c1ccc(OCCCCN2CC(C)OC(C)C2)cc1 (configuration not stated),-15,-2,4,-75*,-22
O=C(NCCN1CCCCC1)Nc1ccc(Br)cc1,-13,2,0,-54*,-1
OCCOc1ccc(CNCCc2c[nH]c3ccccc23)cc1,/,/,/,/,14
Brc1ccc(CN2CCSCC2)cc1,-39,/,-1,-28,-30*
CCn1c2ccccc2c2cc(NC(=O)COC(=O)c3cc(OC)c(OC)cc3OC)ccc21,54*,2,0,22,-4
Cc1ccc(C(=O)Nc2ccc(CC(=O)N3CCOCC3)cc2)cc1F,/,/,/,/,-15
Cc1cc(Br)ccc1NC(=O)CN(C)C(=O)c1cccc(-n2cccc2)c1,/,/,/,/,3
Cc1cccc2cc(CN(c3ccccc3)S(C)(=O)=O)c(=O)[nH]c12,/,/,/,/,4
CC(NC(=O)C12CC3CC(CC(C3)C1)C2)c1ccc2c(c1)OCCO2 (configuration not stated),32*,/,0,33,0
N#CC(=Cc1ccc(-c2ccccc2)cc1)C(=O)c1ccccc1,1,-1,-12,22,-2
CCSc1nnc(NC(=O)c2ccccn2)s1,-2,-21,?,-84*,5
Cc1cc(/C=N/NC(N)=S)c(C)n1-c1ccc(Cl)c(Cl)c1,-20,-11,5,?,4
Cc1cccc(CCN(C(=O)c2snc(C(N)=O)c2N)C(C(=O)NCC2CCCO2)c2ccc(F)cc2)c1 (configuration not stated),2,-1,-1,8,-2
CC(=O)Nc1ccc(-c2csc(Nc3ccccc3)n2)cc1,/,/,/,/,1
CCCCN(CCCC)C(=S)N/N=C/c1c(C)[nH]n(-c2ccccc2)c1=O,-41,1,7,-104*,0
Cn1c(N)c(C(=O)COC(=O)c2ccccc2C(=O)c2ccccc2)c(=O)n(C)c1=O,0,0,-3,-13,-14
O=C(Oc1ccccc1)c1cc(O)c(O)c(O)c1,0,?,-22,-3,-35*
NC1=NC(=O)/C(=C/c2cc(Br)c(O)c(Br)c2)S1,0,-89*,11,-5,-11
O=C(Nc1ccccc1)Nc1cccc2ccccc12,-1,10,4,-11,-9
CSc1ccccc1C(=O)NC(c1ccccc1)c1ccccc1,/,/,/,/,-4
O=c1c2c(-c3ccccc3)csc2ncn1/N=C/c1cccc([N+](=O)[O-])c1O,-15,-103*,6,-52*,1
Cc1nn(-c2ccc(Cl)cc2)c(Cl)c1/C=N/NC(=O)c1ccc(NS(=O)(=O)c2cccs2)cc1,0,-66*,-3,-19,-4
CCC(C)Sc1ccc(-c2nc3ccc(C)cn3c2NC2CCCCC2)cc1 (configuration not stated),1,5,-7,-27,1
C/C=C/c1ccc(OCCN2CCc3ccccc3C2)c(OC)c1,-20,1,3,-76*,-8
COc1cc2c(cc1[N+](=O)[O-])-c1ccc([N+](=O)[O-])cc1C2=NNC(N)=S,8,-59*,0,13,-1
CCN(CC)CCOC(=O)c1ccc(N/C=C(/C#N)c2nc(-c3cc4ccccc4oc3=O)cs2)cc1,0,?,5,17,0
COC(=O)[C@]12C[C@H](CC(=O)N3CCC(c4ccccc4)CC3)C(=O)N(Cc3cccc4ccccc34)C1=C[C@H](COCc1ccccc1)O[C@@H]2C,/,/,-2,/,/
O=C(NCCN1CCN(c2ccccc2)CC1)Nc1ccccc1Br,9,0,-6,-79*,-7
Cc1cc(SC(C)C(=O)NC(=O)NC(C)C)nc2ccccc12 (configuration not stated),/,/,/,/,3
